Screening data (PubChem BioAssay)
Only some compounds are listed: those with a hit (about 2.4% of all), similar ones and a draw of the others.
Pol iota inh = inhibitors of human DNA polymerase iota. 1% of 390,000 active. Pol iota fluorescent replication assay, 10 min. Q9UNA4. AID 588590. Potency, µM (doses to about 115 µM), for inactives: top-dose activity, negative = inhibition, actives largely listed as inhibitors
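Pol iota at 10 nM preincubated 15 min with compounds at room temperature; reaction started with fluorescent substrate, 50 nM final. Fluorescence read kinetically at 0 and 10 min; buffer-only wells as negative control.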
Pol eta inh = blocks human DNA polymerase eta activity; Q9Y253; recombinant Pol eta, fluorescent DNA replication assay; Potency, µM (top dose mostly 114 µM), without a hit: top-dose activity change, negative = inhibition, most hits filed as inhibitors; 1.2% of 390,000 active; AID 588591; further: on the % scale 0 is the no-effect control and ±100 the full control effect
Target sequence (Q9Y253 whole entry, looked up): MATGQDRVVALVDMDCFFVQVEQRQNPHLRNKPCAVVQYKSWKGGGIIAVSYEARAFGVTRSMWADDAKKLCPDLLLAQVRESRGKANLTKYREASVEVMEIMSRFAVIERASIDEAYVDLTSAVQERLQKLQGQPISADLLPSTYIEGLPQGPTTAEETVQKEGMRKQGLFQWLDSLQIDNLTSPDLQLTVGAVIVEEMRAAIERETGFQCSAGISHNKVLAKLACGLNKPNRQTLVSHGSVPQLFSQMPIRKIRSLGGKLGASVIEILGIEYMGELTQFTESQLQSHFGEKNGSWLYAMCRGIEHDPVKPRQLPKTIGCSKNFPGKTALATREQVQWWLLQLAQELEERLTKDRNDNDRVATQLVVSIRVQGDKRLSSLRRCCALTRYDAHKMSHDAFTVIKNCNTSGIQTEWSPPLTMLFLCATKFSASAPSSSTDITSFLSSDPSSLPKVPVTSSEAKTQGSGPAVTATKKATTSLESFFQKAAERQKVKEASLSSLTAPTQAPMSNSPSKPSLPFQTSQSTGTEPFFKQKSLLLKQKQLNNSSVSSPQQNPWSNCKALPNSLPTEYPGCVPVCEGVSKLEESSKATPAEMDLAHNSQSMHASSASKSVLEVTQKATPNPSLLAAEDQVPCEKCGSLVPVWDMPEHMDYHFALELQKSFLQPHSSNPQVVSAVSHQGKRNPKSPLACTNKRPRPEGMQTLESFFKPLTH
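Pol eta at 10 nM preincubated with compounds 15 min at room temperature; reaction started with fluorescent substrate (50 nM final) and read kinetically at 0 and 10 min.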
POLB inh = DNA polymerase beta (human) inhibition. AID 485314. 1.3% of 340,000 active. Pol beta primer extension/strand displacement, fluorescence kinetic. P06746. Potency, µM (top dose mostly 114 µM), for inactives: top-dose activity change, negative = inhibition, usual class: inhibitors; further: on the % scale 0 is the no-effect control and ±100 the full control effect
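Values derive from four-parameter Hill fits of normalized kinetic data: reads at 0 and 10 min following addition of 50 nM substrate to 10 nM Pol beta preincubated 15 min with compound.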
Pol kappa inh = DNA polymerase kappa (human) inhibition | Potency, µM (titrated, usually from 107 µM), without a hit: at the highest dose activity, negative = inhibition, most hits filed as inhibitors | purified Pol kappa, fluorescent DNA synthesis assay, 10 min | Q9UBT6 | 0.53% of 400,000 active; further: on the % scale 0 is the no-effect control and ±100 the full control effect
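10 nM Pol kappa was preincubated with compounds for 15 min at room temperature. Reaction started with 50 nM (final) substrate. Fluorescence read kinetically at 0 and 10 min.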
FEN1 inhibitor = human FEN1 inhibition. Potency, µM (top dose mostly 114 µM), for inactives: at the top dose activity change, negative = inhibition, most hits filed as inhibitors. 0.35% of 390,000 active. Recombinant FEN1 flap cleavage, fluorescence, 15 min; further: on the % scale 0 is the no-effect control and ±100 the full control effect; nearly all actives have a fitted effect of over 65% in size
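Concentration–response screening of FEN1 (10 nM): 15 min compound preincubation at room temperature, reaction started with 50 nM substrate and read at 0 and 15 min. Corrected, normalized data were fitted by a four-parameter Hill equation.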
WRN helicase inh = inhibitors of human WRN helicase | 0.46% of 360,000 active | AID 651768 | WRN helicase unwinding, fluorescent forked duplex, kinetic | Potency, µM (titrated, usually from 114 µM), without a hit: top-dose activity change, negative = inhibition, hits mostly inhibitors | Q14191; further: on the % scale 0 is the no-effect control and ±100 the full control effect; nearly all actives have a fitted effect of over 55% in size
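Fluorescence dequenching readout, ex 525 nm/em 598 nm, kinetic mode: forked duplex DNA (100 nM final) with adjacent fluorophore and quencher unwound by WRN (20 nM final) with 2 mM ATP. Compound preincubation 15 min, room temperature.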
Numbers without * were called inactive; ? = inconclusive; . = not tested or not shown; ! = a repeat was not active; [ ] = dose if it differs, or a comment. The call rests on the fitted dose curve; in most records, active means well fitted curve in the direction sought with a large enough effect; inconclusive means small, poorly fitted or top-dose-only effect, or another doubt; inactive means no such curve, though single readings can be large; an effect the other way counts as inactive or inconclusive. Potency means the concentration at half of the fitted maximal effect.

SMILES	Pol iota inh	Pol eta inh	POLB inh	Pol kappa inh	FEN1 inhibitor	WRN helicase inh
C[C@@H]1C(=O)O[C@@H]1[C@@H](C)CO[Si](c1ccccc1)(c1ccccc1)C(C)(C)C	17%	.	.	-12%	-7%	.
COc1cc(/C=N/NC(=O)c2ccc3nc[nH]c3c2)cc(OC)c1OC	16µM*	?	7.1µM*	?	-9%	-15%
O=C(NC(=S)Nc1ccc(NC(=O)c2cccs2)cc1)c1cc2ccccc2o1	3%	?	13µM*	-15%	7%	-23%
O=c1cc(O)c2sc(Nc3ccc(F)c(Cl)c3)nc2[nH]1	43%	-12%	56µM*	-2%	-3%	?
CC(C)CNC(=O)COC(=O)c1c2c(nc3ccccc13)CCC2	?	?	40µM*	-33%	-10%	-13%
CN(C)CCNc1oc(-c2ccc(COc3ccc(Cl)cc3)o2)nc1C#N	14%	-14%	-28%	-2%	2%	.
Cc1cccc(C)c1NC(=O)Cc1cccs1	?	?	40µM*	-14%	4%	-32%
COc1ccccc1NC(=O)COc1ccc(/C=N/NC(=O)c2cccnc2)cc1	22%	2%	-15%	-1%	17%	6%
N#C/C(=C\c1c[nH]c2ccccc12)C(=O)c1ccc(O)c(O)c1	7.9µM*	1.4µM*	3.8µM*	6µM*	3.4µM*	.
CN(C)Cc1ccccc1-c1nc(NC2CCNCC2)c2ccccc2n1	.	.	.	14µM*	.	.
CN(CC(=O)Nc1ccc(F)cc1)C(=O)CCc1nc2ccccc2c(=O)[nH]1	15%	-13%	.	-4%	-3%	-6%
Cc1ccc(-c2csc(NC(=O)C3CC(=O)N(c4ccc5c(c4)OCCO5)C3)n2)o1 (configuration not stated)	-10%	.	.	0%	1%	.
CCOc1cc(N2CCOCC2)c(OCC)cc1NC(C)C(=O)N1CCN(CC)CC1 (configuration not stated)	13µM*	-7%	?	?	-32%	?
O=C1CSC(=S)N1/N=C/c1ccc(O)c(O)c1O	-103%	0.71µM*	0.32µM*	0.71µM*	2.8µM*	10µM*
COc1ccc(C(=O)NCC(=O)OCC(=O)Nc2ncc(Cl)cc2Cl)cc1[N+](=O)[O-]	19%	50µM*	.	-23%	-10%	-9%[11.6 µM]
CCS(=O)(=O)C1=NSC2=NC(=O)/C(=C\c3ccc(OC(=O)c4ccco4)cc3)C(=N)N21	?	79µM*	-22%	3%	-1%	-16%
O=C(NCc1ccccc1)[C@]1(C(F)(F)F)C[C@H](CCC2CCCCC2)CCCO1	13%	.	.	-1%	-32%	.
O=C(O)c1ccc(C2Nc3ccccc3-c3nnc(SCc4ccc(Cl)cc4)nc3O2)cc1 (configuration not stated)	?	-28%	25µM*	?	-4%	.
CN(Cc1ccccc1)C(=O)Nc1ccc2c(c1)N(C)C(=O)c1ccccc1S2	-1%	-16%	-14%	4%	2%	.
CC1Cc2cc(S(=O)(=O)NCc3ccc(N(C)C)cc3)ccc2N1C(=O)C1CCC1 (configuration not stated)	-6%	-21%	-23%	-16%	-1%	.
CCOC(=O)C1Nc2ccc(C(=O)O)cc2C2C=CCC12 (configuration not stated)	?	2.8µM*	16µM*	10µM*	20µM*	28µM*
Cc1sc2ccccc2[n+]1CC(=O)O	?	-6%	0%	0%	-5%	50µM*
O=C1/C(=C/c2cccnc2)CC/C1=C\c1cccnc1	12%	-9%	0%	-8%	-3%	7%
COc1ccc(/C=N/N2C(C)CCCC2C)cc1O (configuration not stated)	140%	-3%	41%	-7%	5%	2%
Cc1cccc(N2CCN(C(=O)Cn3ncc4c3-c3cc(C)ccc3OC4)CC2C)c1 (configuration not stated)	13%	-12%	-13%	-3%	3%	.
SMILES	Pol iota inh	Pol eta inh	POLB inh	Pol kappa inh	FEN1 inhibitor	WRN helicase inh
CC(C)(C)c1ccc(-c2nc(SCCOc3ccc(Cl)cc3)n3[nH]c(=O)cc3n2)cc1	11%	50µM*	?	-19%	-17%	.
CCn1c(=O)n(C2=C(CO)CN(CC3CCCCCCC3)CC2)c2ccccc21	.	.	.	4%[60.1 µM]	.	.
O=C(Nc1ccc2oc(-c3ccccc3F)nc2c1)c1ccc([N+](=O)[O-])o1	?	4%	11µM*	-6%[60.1 µM]	-18%	4%
CCc1ccc(/C=C/C(=O)C2C(=O)c3ccccc3C2=O)cc1	?	1%	-13%	-3%	8%	-17%[57.1 µM]
CN(C)c1ccc(/C=C/c2ccnc3ccc4ccccc4c23)cc1	?	.	.	28µM*	11µM*	.
O=S(=O)(c1ccc2ccccc2c1)N1CCCCCC1	90%	-8%	-27%	4%	-6%	3%[57.1 µM]
Cc1ccc(/C(N)=N/OC(=O)c2cccs2)cc1	13%	-14%	-14%	-6%	5%	3%
CN(Cc1ccccc1)C(=O)[C@H](Cc1ccc2ccccc2c1)NC(=O)[C@@H]1C[C@@H](O)CN1C(=O)c1cn(C)c2ccccc12	.	.	.	-11%[60.1 µM]	.	.
COC(=O)c1ccc(CCc2cc(O)ccc2O)cc1	16%	-5%	.	-5%	-1%	56µM*
COc1ccc(C2=NOC3(CC(=O)N(c4ccc5ccccc5c4)C3=O)C2)c(OC)c1 (configuration not stated)	?	-23%	50µM*	-44%	-3%	-11%
CCOC(=O)c1ccc(NC(=O)c2cc3c(n(-c4ccc(C)cc4)c2=O)CC(C)(C)CC3=O)cc1	?	-19%	-4%	89µM*	17%	.
O=C1c2cccnc2C(Nc2ccccc2)N1Cc1ccco1 (configuration not stated)	13µM*	-25%	0%	-1%	13%	-7%
CCNc1ncc2nc(-c3cccs3)c(=O)n(Cc3ccc(F)cc3)c2n1	.	.	.	-5%[60.1 µM]	.	.
O=c1cc(-c2ccccc2Cl)oc2cc(O)cc(O)c12	5%	-10%	?	-5%	-18%	-7%
O=[N+]([O-])c1ccc2[nH]c(O)c(N=NC(=S)Nc3cccnc3)c2c1	?	?	?	89µM*	?	?
O=c1[nH]n2c(=O)c3c([nH]c2c1N=Nc1cccc(Cl)c1)CCC3	20µM*	20µM*	8.9µM*	89µM*	?	?
CCC(Sc1nc2ccccc2c2nc(CCn3cncc3C)nn12)C(=O)Nc1cccc(OC)c1 (configuration not stated)	23%	-14%	50µM*	-4%[60.1 µM]	-15%	.
